Assay results as given in PubChem BioAssay AID463173 (ICCB-Longwood Screening Facility, Harvard Medical School, 2010).
Hit rate of the full screen: of about 52,000 compounds, about 4,300 (8.3%) were called active. The entries come from a sample that favours actives as a whole. A number with no mark means an inactive call. Cut-off read from the data, not from the text of the source: active = survival mostly below about 52% (no sharp cut-off); inactive = mostly above about 56%.

Test system: DeltatarO mutant
Test: S. aureus survival, RN4220 and DeltatarO strains – OD600, teichoic acid synthesis inhibitors, primary screen (AID 463173)
Settings: S. aureus RN4220 wild type/DeltatarO growth, OD600, 18 h, hits give low values, screened at 18.75 µg/mL (by protocol)

Compound	survival
CCOC(=O)c1cc(-c2ccc(C)cc2)n(CC(=O)Nc2ccc(OC)c(Cl)c2)c1C	67%
Cc1cc2oc(C(=O)N(Cc3ccc(Cl)cc3)Cc3ccco3)c(C)c2cc1Cl	64%
COc1cccc(CNC(=O)CN2C(=O)N(c3ccc(C)cc3C)S(=O)(=O)c3ccccc32)c1OC	65%
CC(=O)c1cccc(NS(=O)(=O)c2cccc(S(=O)(=O)c3ccc(Br)cc3)c2)c1	55%
Nc1ccc(N2CCOCC2)c(N)c1	74%
Cc1c(Cl)cccc1NC(=O)Cn1nc(C(F)(F)F)c2c1CCC2	73%
Oc1cccc(N=Cc2sc(=S)n(C3CCCCC3)c2O)c1	84%
COc1cccc(CC(=O)Nc2ccc3nc(Nc4cccc(C(F)(F)F)c4)cc(C)c3c2)c1	25% (active)
Cc1ccc(NC(=O)CCN2C(=O)c3ccccc3Sc3ncccc32)cc1	66%
CCS(=O)(=O)N1CCC(C(=O)NCCC(C)C)CC1	87%
N#CC(C#N)=Cc1cn(CCCOc2ccccc2Cl)c2ccccc12	76%
COc1cc2c(cc1OC)C(c1ccc(F)cc1)N(c1ccc(F)cc1)C(=O)C2 (stereo not drawn)	105%
CCN(c1ccccc1)S(=O)(=O)c1cc(C(=O)Nc2ccc(Br)cc2)ccc1F	6% (active)
COc1ccc(Nc2c3c(nc4ccc(NC(=O)/C=C/c5cccc(OC)c5OC)cc24)CCCC3)cc1OC	66%
COc1ccccc1NC(=O)CCN1CCC(C(N)=O)CC1	193%
COc1cc(OC)c(NC(=O)c2sc3nc4n(c(=O)c3c2C)CCCC4)cc1Cl	64%
CCOC(=O)c1c(Nc2cccc(C)c2)nnc(-c2ccccc2)c1-c1ccccc1	-4% (active)
O=C(CCC(=O)N1CC2CCCN2c2ccccc21)NCc1cccc(Cl)c1 (stereo not drawn)	37% (active)
O=C(Nc1ccc2oc(-c3cccc4c(Br)cccc34)nc2c1)c1ccc(Br)cc1	71%
Cc1nn(C)c2c1c(C(F)(F)F)cc(=O)n2CC(=O)NCc1ccccc1Cl	80%

Compound	survival
COc1ccccc1CCNC(=O)c1cccn1-c1nnc(N2CCCC2)s1	93%
CCOc1ccc(CCNCc2c(C(=O)O)c(C)n(Cc3ccccc3F)c2C)cc1	82%
Cc1ccc(Cl)cc1N1CCN(C(=O)Cn2nc(C)c3sc4ccccc4c3c2=O)CC1	57%
CCc1ccc(S(=O)(=O)c2nnn3c2nc(N2CCC(C(N)=O)CC2)c2cc(Cl)ccc23)cc1	69%
Cc1c(C2=CCN(S(=O)(=O)c3cccc(Cl)c3)CC2)c2ccccc2n1CC(=O)N1CCCC1	75%
CCOC(=O)C1=C(CN2CCCCC2)NC(=O)NC1c1ccc(OC)cc1 (stereo not drawn)	84%
CCOc1ccc(CNC(=O)Cn2c(=O)c3cccn3c3ccc(F)cc32)cc1OC	47%
CC1CCc2c(sc(NC(=O)C3c4ccccc4Oc4ccccc43)c2C(=O)OC(C)C)C1 (stereo not drawn)	47% (active)
COC(=O)c1ccc([C@H]2Nc3ccc(S(=O)(=O)Nc4ccc(F)cc4)cc3[C@H]3C=CC[C@H]32)cc1	53% (active)
CC(=O)O/N=C1/CC(C)(C)Cc2onc(C)c21	76%
Cc1ccccc1Nc1sc(C(=O)c2ccc3c(c2)OCO3)c(N)c1S(=O)(=O)c1ccccc1	78%
CCC(Oc1ccccc1F)C(=O)Nc1cc(-c2ccccc2)no1 (stereo not drawn)	35% (active)
Cc1ccc(CN(Cc2ccco2)C(=O)c2cccc(C)c2)cc1	68%
Cc1ccc(NC(=O)CN2C(=O)CCn3nc(-c4cccn4C)cc32)c(Cl)c1	115%
O=C(COc1ccccc1)Nc1ccccc1OCc1cc(=O)n2ccccc2n1	78%
Cc1cccc(OCCSc2nnc(-c3cccs3)o2)c1	58%
CCOc1ccc(CNC(=O)c2cc3c(s2)-c2ccccc2OC3)cc1	71%
O=C(Nc1cc(C(F)(F)F)ccc1Cl)c1cc(-c2cccs2)nc2ccccc12	86%
COc1cc(NS(=O)(=O)c2ccc(-c3cc(C)no3)cc2)cc(OC)c1	99%
Cc1cc(C)n(-c2nc3cc(Cl)ccc3nc2N2CCN(c3cccc(C)c3C)CC2)n1	-6% (active)

Compound	survival
Cc1ccc(NC(=O)C2CCCN(S(=O)(=O)c3cccc4nsnc34)C2)c(C)c1 (stereo not drawn)	83%
COc1ccccc1NC(=O)C1=C(C)Nc2nc3ccccc3n2C1c1ccccc1Cl (stereo not drawn)	62%
O=C(Cn1c(=O)n(Cc2ccco2)c(=O)c2oc3ccccc3c21)Nc1ccccc1	67%
Cc1ccc(C(=O)NCC(=O)OCc2cc(=O)n3ccsc3n2)cc1	74%
Cc1ccc(C(=O)c2oc3ccccc3c2NC(=O)Cc2coc3c(C)c(C)ccc23)cc1	54%
CN(C)CCCC1(O)c2ccccc2CCc2ccccc21	85%
Cc1nc(-c2ccc(C)c(N3CCN(C(=O)Nc4ccc(Br)cc4)CC3)c2)no1	17% (active)
O=C(CN1Cc2ccccc2C1=O)Nc1cc(F)ccc1F	81%
COc1ccccc1-c1cc2nc(C)c(CCC(=O)Nc3cc(C)ccc3C)c(C)n2n1	60%
CC(C)Oc1ccc(CNC(=O)Nc2ccc3c(c2)N(C)C(=O)c2ccccc2S3)cc1	94%
Cc1ccc(C)c(NS(=O)(=O)c2cc3c(cc2Cl)NC(=O)CO3)c1	85%
COc1ccc(CNC(=O)C2=C(C)C(=O)OC23CCCCC3)cc1	82%
COC(=O)c1nc(C(=O)OC)c(C(=O)OC)nc1C(=O)OC	95%
CCCN(CCC)S(=O)(=O)c1ccc(C(=O)Nc2cccc(-c3nc4ccccc4[nH]3)c2)cc1	99%
CCc1ccc(NC(=O)Cn2c(=O)n(CCC(=O)NCc3ccc4c(c3)OCO4)c(=O)c3ccccc32)cc1	91%
COc1ccc(NC(=O)C(C)N2CCN(C)CC2)cc1 (stereo not drawn)	86%
c1ccc(-c2noc(-c3cccnc3NCc3ccco3)n2)cc1	60% (active)
COc1ccc(CN(CCC(c2ccc3c(c2)OCO3)c2ccccc2OC)C(C)=O)cc1 (stereo not drawn)	19% (active)
